In PubChem BioAssay (NCATS):
Values joined by “and” are separate entries in the source; they are usually repeats but may differ in a detail not shown here. Identical values can stand only once. A number with no mark means an inactive call. Inconclusive results are not listed. Active and inactive are the calls of the source. Unless noted, the call rests on the fitted dose curve; in most records, active means well fitted inhibition curve with a large enough effect; inconclusive means small, poorly fitted or top-dose-only effect; inactive means flat fitted curve, though single readings scatter.

Experiments:
[1] = Drug repurposing screens with cells derived from glioblastoma tumor samples (AID 1345199); details: GBM patient neurospheres viability, ATP luminescence, 48 h; further: nearly all actives have a fitted effect of over 40% in size; further: potency means the concentration at half of the fitted maximal effect; on activity, negative = cell killing: on the % scale 0 is the no-effect control and ±100 the full control effect
In short: (§1)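 Four patient lines of CD133+ GBM neurospheres were screened at several concentrations; hits were retested in those lines plus three slower-growing GBM lines, using 48-hour treatment and ATP-based viability.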

astro = control astrocytes; experiment: as above; details: viability, ATP luminescence, 48 h; series mostly up to 45.9 µM
In short: as §1

[2] = molecular target: Nuclear receptor subfamily 1 group I member 2 (Rattus norvegicus) (UniProt Q9R1A7); experiment: qHTS assay for small molecule activators of the rat pregnane X receptor (rPXR) signaling pathway (AID 651751; call rule not given here; further: 0% is about no effect); details: rPXR reporter cells, luciferase (One-Glo), 24 h
[3] = at 45.9 µM (top of the series), tumour line B
[4] = at 45.9 µM (top of the series), tumour line D
[5] = at 46.1 µM (top of the series), tumour line C

Nuclear receptor subfamily 1 group I member 2 (Rattus norvegicus), sequence (Q9R1A7 whole entry, looked up): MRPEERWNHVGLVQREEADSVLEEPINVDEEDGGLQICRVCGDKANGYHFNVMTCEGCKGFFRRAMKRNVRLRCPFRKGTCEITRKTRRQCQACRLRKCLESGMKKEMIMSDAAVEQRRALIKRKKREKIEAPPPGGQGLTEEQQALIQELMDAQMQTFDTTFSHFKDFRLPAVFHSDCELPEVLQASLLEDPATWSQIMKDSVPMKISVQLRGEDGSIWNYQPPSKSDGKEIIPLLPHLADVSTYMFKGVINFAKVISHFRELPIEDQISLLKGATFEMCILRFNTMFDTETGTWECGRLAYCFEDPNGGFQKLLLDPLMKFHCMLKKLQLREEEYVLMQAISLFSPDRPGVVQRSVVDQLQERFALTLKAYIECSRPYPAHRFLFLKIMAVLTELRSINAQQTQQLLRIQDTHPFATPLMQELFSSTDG

For `CC1=CC(=O)NS(=O)(=O)O1`, the activity, negative = cell killing [1, 3] was -5.56%, the activity, negative = cell killing [1, 4] was 0.134% and the activity, negative = cell killing [1, 5] was -19.5%. The Potency (astro) was “inactive” and the max response [2] was 4.96% and 0.0631%.
For `Cn1c(=O)c2c(ncn2CCOC(=O)C(C)(C)Oc2ccc(Cl)cc2)n(C)c1=O`, the activity, negative = cell killing [1, 3] was -17%, the activity, negative = cell killing [1, 5] was -18.4% and the Potency (astro) was “inactive”.
For `CO/N=C(\C(=O)N[C@@H]1C(=O)N2C(C(=O)[O-])=C(C[n+]3cccc4c3CCC4)CS[C@H]12)c1csc(N)n1`, the activity, negative = cell killing [1, 3] was -11.7%, the activity, negative = cell killing [1, 4] was -9.09% and the Potency ([1]; tumour line C) was 23.1 µM (active). The Potency (astro) was “inactive”.
With `O=C(c1cc2ccccc2o1)N1CCN(Cc2ccccc2)CC1` the activity, negative = cell killing [1, 3] was -15.4%, the Potency ([1]; tumour line A) was 11.2 µM (active) and the Potency (astro) was “inactive”.
With `CC(C)C[C@H](NC(=O)[C@@H](Cc1c[nH]c2ccccc12)NC(=O)[C@H](Cc1ccc(O)cc1)NC(=O)[C@H](CO)NC(=O)[C@H](Cc1c[nH]c2ccccc12)NC(=O)[C@H](Cc1cnc[nH]1)NC(=O)[C@@H]1CCC(=O)N1)C(=O)N[C@@H](CCCN=C(N)N)C(=O)N1CCC[C@@H]1C(=O)NCC(N)=O` the activity, negative = cell killing [1, 3] was -6.78%, the activity, negative = cell killing [1, 5] was -22.9% and the Potency (astro) was “inactive”.
For `OCCOCCOCCO`, the activity, negative = cell killing [1, 3] was -6.55%, the activity, negative = cell killing [1, 4] was -3.68% and the activity, negative = cell killing [1, 5] was 4.43%. For the same compound, the Potency (astro) was “inactive” and the max response [2] was 0.109% and -2.24%.
Work on `C=C1c2c(Cl)ccc(O)c2C(O)=C2C(=O)[C@]3(O)C(O)=C(C(N)=O)C(=O)[C@@H](N(C)C)[C@@H]3[C@@H](O)[C@H]12` yielded an activity, negative = cell killing ([1]; at 20 µM (top of the series), tumour line C) of 3.1% and an activity, negative = cell killing ([1]; at 21.2 µM (top of the series), tumour line D) of -28.3%.
